The source made the active and inactive calls. The call rests on the fitted dose curve.
Assay: qHTS assay to identify small molecule agonists of the sonic hedgehog signaling (Shh) pathway (AID 1259368);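 further: NIH/3T3-derived 3T3Gli1-Luc cells carrying a stable Gli1-driven firefly luciferase reporter; nearly all actives have a fitted effect of over 15% in size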
Conditions: NIH/3T3 Gli1-Luc reporter, luciferase, 24 h, stronger effect = higher value; series mostly up to 92.4 µM
How it was run: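 Following a 24 hr incubation with DMSO-dissolved compounds at 37 C, 5% CO2, Gli1-Luc NIH/3T3-derived cells received luciferase reagent for 30 min at room temperature prior to luminescence measurement.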
With `CN1Cc2cc(C(=O)N3CCC(C4CCNCC4)CC3)ccc2NC(CC(=O)O)C1=O` (centres undefined) the outcome was “inactive”.
With `CC(=O)NO` the outcome was “inactive”.
For `CC(=O)[O][Al][O]C(C)=O`, the outcome was “inactive”.
In the case of `O=C1OC(CN2CCOCC2)CN1/N=C/c1ccc([N+](=O)[O-])o1` (centres undefined), the outcome is reported as “inactive”.
In the case of `COCCCN1CCC(NC(=O)c2cc(Cl)c(N)c3c2OCC3)CC1`, the outcome is reported as “inactive”.
For `C1CCCNCCC1`, the outcome was “inactive”.
With `CCCCC(CC)COC(=O)COc1ccc(Cl)cc1Cl` (centres undefined) the outcome was “inactive”.
With `CCC(C)O` (centres undefined) the outcome was “inactive”.
In the case of `C[C@@H](c1ncncc1F)C(O)(Cn1cncn1)c1ccc(F)cc1F` (some centres undefined), the outcome is reported as “inactive”.
With `CC(C)(C)OCC1CO1` (centres undefined) the outcome was “inactive”.
With `COS(=O)(=O)C(F)(F)F` the outcome was “inactive”.
In the case of `C[Si](C)(CCCN)O[Si](C)(C)CCCN`, the outcome is reported as “inactive”.
For `O=C1OC(=O)C2C3C=CC(C3)C12` (centres undefined), the outcome was “inactive”.
For `CC(C)(C)Cl`, the outcome was “inactive”.
With `Cc1ccc(C(C)OC(=O)C2(C)CCC(C(=O)O)C2(C)C)cc1` (centres undefined) the outcome was “inactive”.
In the case of `O=C(NCCO[N+](=O)[O-])c1cccnc1`, the outcome is reported as “inactive”.
With `CN(C)CCN(Cc1ccsc1)c1ccccn1` the outcome was “inactive”.
In the case of `Nc1cc(C(=O)O)c(O)c(S(=O)(=O)O)c1`, the outcome is reported as “inactive”.
With `C[C@H]1C[C@H]2[C@@H]3CCC4=CC(=O)C=C[C@]4(C)[C@@]3(Cl)[C@@H](O)C[C@]2(C)[C@@]1(O)C(=O)CO` the outcome was “inactive”.
With `CC(C)Nc1ccc(NC(C)C)c2c1C(=O)c1ccccc1C2=O` the outcome was “inactive”.
With `CC(C)(CO)[N+](=O)[O-]` the outcome was “inactive”.
For `COc1ccc(C(=O)N2CCN(CC(=O)N3CCOCC3)CC2)cc1`, the outcome was “inactive”.
For `O=C(O)c1ccccc1Cl`, the outcome was “inactive”.
In the case of `CCCCCCCC#N`, the outcome is reported as “inactive”.
For `CCCCc1ncc(/C=C(\Cc2cccs2)C(=O)O)n1Cc1ccc(C(=O)O)cc1`, the outcome was “inactive”.
In the case of `CC1(c2ccccc2)OC(C(=O)O)=CC1=O` (centres undefined), the outcome is reported as “inactive”.
In the case of `NC(N)=NCCC[C@H](N)C(=O)O`, the activity change is reported as -0.124% [at 8.39 µM] (inactive).
With `CC/C=C\CCOC(=O)CC` the outcome was “inactive”.
In the case of `CN1CCN(C(c2ccccc2)c2ccccc2)CC1`, the outcome is reported as “inactive”.

Source: PubChem BioAssay (Tox21)
On the % scale 0 is the no-effect control and ±100 the full control effect.
